Compound activity deposited in PubChem BioAssay by several laboratories.
LEDGF integ inh: blocks HIV-1 LEDGF/p75-dependent DNA integration. 0.64% of 370,000 active. inhibition, % at 3.7 µM. TR-FRET IN-LEDGF/p75 DNA integration, Eu/Cy5. AID 743269;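 active = inhibition above the screen-wide mean plus 3 SD, cut at about 13% in these data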;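 also: signal is the Cy5 over europium emission ratio at 671 and 618 nm; 0% = plate median of compound wells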
KLK7 zymogen act: activates the human kallikrein-7 zymogen. P49862. purified proKLK7, EDANS-DABCYL substrate fluorescence; 100% is mature enzyme control, 0% vehicle. activation, % at 7 µM. 0.9% of 370,000 active. AID 652039;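 active = activation above the mean of all tested compounds plus 3 SD, computed per campaign excluding outliers beyond control limits, cut at about 13% in these data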
Neddylation inh: cullin neddylation inhibition; TR-FRET cullin neddylation, biochemical; calls only at 25 µM; 0.58% of 360,000 active; P61081+Q13564; in the data active = inhibition above about 36%
Rin1 Abl inh: blocks binding of human Rin1 to Abl. 0.4% of 360,000 active. inhibition, % at 7.35 µM. TR-FRET Rin1/Abl binding, biochemical. P00519+Q13671; in the data active = inhibition above about 5%, passing the limit was not always enough
Target sequence (P00519 whole entry, looked up): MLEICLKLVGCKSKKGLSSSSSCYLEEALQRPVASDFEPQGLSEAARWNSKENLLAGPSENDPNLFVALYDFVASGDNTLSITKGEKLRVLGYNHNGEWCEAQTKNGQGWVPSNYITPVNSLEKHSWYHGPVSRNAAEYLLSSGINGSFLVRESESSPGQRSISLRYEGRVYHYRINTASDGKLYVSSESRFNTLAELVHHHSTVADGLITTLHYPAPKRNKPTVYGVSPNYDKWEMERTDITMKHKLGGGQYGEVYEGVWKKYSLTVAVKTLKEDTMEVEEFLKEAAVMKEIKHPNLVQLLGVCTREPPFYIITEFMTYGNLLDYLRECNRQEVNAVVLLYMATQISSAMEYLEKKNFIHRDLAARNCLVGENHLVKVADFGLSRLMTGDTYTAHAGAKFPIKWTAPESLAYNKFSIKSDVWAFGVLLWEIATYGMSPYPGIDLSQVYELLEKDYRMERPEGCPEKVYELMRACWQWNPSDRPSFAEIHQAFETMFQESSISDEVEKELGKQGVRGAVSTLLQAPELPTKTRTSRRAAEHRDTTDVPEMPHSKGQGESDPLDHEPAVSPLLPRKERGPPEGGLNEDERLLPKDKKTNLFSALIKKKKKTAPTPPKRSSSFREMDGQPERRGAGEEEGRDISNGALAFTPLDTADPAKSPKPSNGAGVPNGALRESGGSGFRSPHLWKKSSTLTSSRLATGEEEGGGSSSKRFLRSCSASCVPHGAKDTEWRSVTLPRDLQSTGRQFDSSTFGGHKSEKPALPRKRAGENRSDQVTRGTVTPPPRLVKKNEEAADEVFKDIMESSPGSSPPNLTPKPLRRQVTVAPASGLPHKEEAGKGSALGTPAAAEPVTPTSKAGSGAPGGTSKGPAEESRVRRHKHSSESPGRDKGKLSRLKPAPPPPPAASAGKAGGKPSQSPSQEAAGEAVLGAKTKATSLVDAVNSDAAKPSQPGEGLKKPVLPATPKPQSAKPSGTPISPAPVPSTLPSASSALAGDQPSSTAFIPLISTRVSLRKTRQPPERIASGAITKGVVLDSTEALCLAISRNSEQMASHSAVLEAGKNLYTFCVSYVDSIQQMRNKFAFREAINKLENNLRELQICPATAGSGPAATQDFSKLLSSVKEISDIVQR
Target sequence (Q13671 whole entry, looked up): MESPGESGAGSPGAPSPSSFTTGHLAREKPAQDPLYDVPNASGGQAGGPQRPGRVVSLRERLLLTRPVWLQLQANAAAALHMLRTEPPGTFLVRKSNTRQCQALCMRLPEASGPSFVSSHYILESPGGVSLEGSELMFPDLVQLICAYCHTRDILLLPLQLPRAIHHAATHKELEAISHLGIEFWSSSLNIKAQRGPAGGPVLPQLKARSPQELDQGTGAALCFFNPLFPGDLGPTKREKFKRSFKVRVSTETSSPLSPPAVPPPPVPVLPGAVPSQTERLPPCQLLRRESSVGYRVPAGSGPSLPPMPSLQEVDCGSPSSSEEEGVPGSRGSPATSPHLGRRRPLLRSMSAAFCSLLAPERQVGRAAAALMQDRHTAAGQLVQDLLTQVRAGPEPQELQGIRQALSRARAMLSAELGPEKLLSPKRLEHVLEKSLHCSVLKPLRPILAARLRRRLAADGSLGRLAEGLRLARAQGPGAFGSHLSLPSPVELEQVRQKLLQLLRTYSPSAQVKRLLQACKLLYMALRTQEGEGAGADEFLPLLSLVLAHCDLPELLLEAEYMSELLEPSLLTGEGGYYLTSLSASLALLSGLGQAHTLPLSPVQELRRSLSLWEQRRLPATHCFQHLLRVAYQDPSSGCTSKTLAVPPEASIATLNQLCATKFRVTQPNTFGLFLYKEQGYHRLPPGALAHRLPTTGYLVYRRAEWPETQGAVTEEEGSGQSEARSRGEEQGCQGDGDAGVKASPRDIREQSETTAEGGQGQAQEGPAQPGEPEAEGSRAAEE
MBD2 inh: inhibitors of human MBD2 binding to methylated oligonucleotide; Q9UBB5; TR-FRET; inhibition, % at 4.4 µM; 0.31% of 370,000 active; in the data active = inhibition above about 13%
UHRF1 MBD2 ctr: UHRF1 methyl-DNA binding inhibition | UHRF1 binding to methylated oligo, TR-FRET | inhibition, % at 4.4 µM | 0.75% of 370,000 active; in the data active = inhibition above about 21%;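 also: UHRF1 SRA domain binding a hemimethylated CpG hairpin DNA probe; 0% = median of test compound wells and 100% = reference inhibitor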
proKLK7 act conf: proKLK7 activation, confirmation | shares compounds with KLK7 zymogen act | purified proKLK7, EDANS-DABCYL substrate fluorescence; scaled: vehicle 0, mature enzyme 100 | activation, % at 7 µM | 68% of 3,200 active | AID 686949;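 active = activation, as change over the incubation, above the mean of all tested compounds plus 3 SD, cut at about 13% in these data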
EDANS interfere: counter-screen for kallikrein-7 activators: EDANS-DABCYL optical interference; shares compounds with KLK7 zymogen act; EDANS-DABCYL substrate fluorescence interference, no enzyme, 4 h; solvent 0%, active enzyme control 100%; activation, % at 7 µM; 80% of 3,200 active; AID 686952;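 active = activation above the all-compound mean plus 3 SD, ignoring values outside control-based bounds, cut at about 4.8% in these data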;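 also: value is the 4 h activation minus the activation read at time zero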
EDANS interf: EDANS fluorescence interference in dose response, no enzyme | shares compounds with KLK7 zymogen act | EDANS-DABCYL peptide fluorescence interference | EC50, µM | 20% of 250 active;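 active = compounds that raise the fluorescence signal in this interference counterscreen, with EC50 at or below 10 µM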;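 also: intact quenched peptide substrate alone read at 355 nm excitation and 520 nm emission; signal is fluorescence gain from T0 to T4 after four hours at room temperature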
Starred values were filed as active, the others as inactive; i = inactive; . = no result shown; + = active, no number. Shown are actives, neighbours in structure and some others; about 3.1% of the full set was active somewhere.

SMILES	LEDGF integ inh	KLK7 zymogen act	Neddylation inh	Rin1 Abl inh	MBD2 inh	UHRF1 MBD2 ctr	proKLK7 act conf	EDANS interfere	others
COC(=O)CNC(=O)COC(=O)c1cc(Cl)cc(Cl)c1N	-2	15*	.	0	-1	-3	53*	40*	EDANS interf=>69
O=C(Nc1cccc(C(F)(F)F)c1)c1ccc2nc(-c3ccco3)c(-c3ccco3)nc2c1	-1	0	i	3	2	0	.	.
CCC(NC(=O)Cc1c(C)c2c(cc(C)c3c(C)c(C)oc32)oc1=O)C(=O)O (configuration not stated)	0	23*	.	-3	-5	-7	16*	1	EDANS interf=>70
CC(=O)c1ccc(-c2ccc(C(=O)NC3CC(C)(C)NC(C)(C)C3)o2)cc1	-1	34*	+	0	-3	-2	18*	24*
CC(=O)NCCC(=O)Nc1sc2c(c1-c1nc3ccccc3[nH]1)CCCC2	-5	2	.	-1	-9	-2	.	.
CN(C(=O)C1CCOC1)c1nnc(-c2ccncc2)s1 (configuration not stated)	2	46*	i	1	-6	0	65*	70*
CC(=O)Nc1ccc(S(=O)(=O)C(C#N)c2nc3ccccc3nc2NCCO)cc1 (configuration not stated)	6	64*	.	-2	-4	-7	66*	73*
O=C(Nc1ccc(NC(=O)c2ccccc2O)cc1)Nc1ccc(F)cc1F	-3	31*	.	-1	6	2	16*	10*	EDANS interf=9.7*
CN1CCN(c2ccc(-c3cccc4nccn34)cn2)CC1	0	50*	.	2	-1	-1	22*	19*
Cc1ccc2[nH]c3c(c2c1)SC(C)(C)CC3=O	-2	15*	.	0	4	-2	13*	16*
COc1ccc(CCNC(=O)c2cc(-c3ccccn3)nc3ccccc23)cc1	-1	0	i	0	4	-1	.	.
COC1OC(c2ccccc2)=C(c2cnc(N)nc2)c2ccc(F)cc21 (configuration not stated)	-1	0	i	.	-4	-1	.	.
CC1CC(C)CN(CCCNC(=O)c2cc3c(s2)-c2ccccc2OC3)C1 (configuration not stated)	-3	44*	i	-5	7	-4	-37	-60
COc1ccccc1CNC(=O)COC(=O)c1cc(C)nc2ccccc12	-2	0	i	-3	3	0	.	.
COc1ccccc1-c1coc2cc(OC(=O)N3CCOCC3)ccc2c1=O	-3	1	i	2	3	2	.	.
COc1cccc(CN(C)C(=O)c2cc(S(=O)(=O)NC3CCCCC3)ccc2C)c1OC	3	0	i	-1	0	6	.	.
CCOC(=O)CN1C(=O)S/C(=C\c2ccc(-c3ccc(C(=O)O)c(Cl)c3)o2)C1=O	3	0	i	-5	4	14	.	.
CCN1CC=C2C(C#N)=C(N)C(C#N)(C#N)C(CCc3ccccc3)C2C1 (configuration not stated)	2	30*	.	-1	-9	-8	15*	16*
CN(C(=O)C1CCOC1)c1nnc(-c2ccccn2)s1 (configuration not stated)	-6	41*	i	-1	3	3	50*	48*
CC1(C)Cc2c(ccc3ccccc23)C2=C(C(=O)N3CCCC3)C(=O)C(=O)N21	-4	13*	i	-7	1	0	2	1
CC1CC(C)CN(CCCNC(=O)c2nn(C)c3c2CS(=O)(=O)c2ccccc2-3)C1 (configuration not stated)	3	0	i	2	-2	-1	.	.
COc1ccc(N/C(N)=N/c2nc(C)cc(C)n2)c(OC)c1	0	0	i	0	5	7	.	.
CC(C)Cn1c(N)c(C(=O)COC(=O)[C@H](C)NC(=O)c2ccccc2Cl)c(=O)n(C)c1=O	1	0	i	3	-3	-2	.	.
Cc1cc(=O)oc2c(CN3CCCCC3)c(O)ccc12	6	118*	.	0	-4	-4	71*	73*
O=c1cc(CN2CCN(S(=O)(=O)c3ccc4c(c3)OCCO4)CC2)c2ccc(O)cc2o1	2	43*	.	-3	-2	-1	62*	67*
SMILES	LEDGF integ inh	KLK7 zymogen act	Neddylation inh	Rin1 Abl inh	MBD2 inh	UHRF1 MBD2 ctr	proKLK7 act conf	EDANS interfere	others
COc1cc2sc(-c3ccc(S(C)(=O)=O)cc3)c(C(=O)NCc3ccc(C)o3)c2cc1OC	2	14*	.	-1	4	-2	23*	31*
CC(C)CCNc1c(-c2cccs2)nc2ccccn12	-1	144*	.	4	0	0	-8	-19
Cc1cc(C)c(C#N)c(SCC(=O)C2CC2)n1	1	89*	i	0	-4	-2	121*	135*
Cc1cnc(-c2nnc(N(C)C(=O)c3cccnc3)s2)cn1	-4	42*	i	1	-6	-1	72*	74*
O=C(O)c1cc(-c2cccs2)nc2cc3c(cc12)OCCO3	5	30*	.	-3	-8	-3	42*	50*
COC(=O)C1=NN(c2cccc(C)c2)C2C(=O)N(c3ccccc3OC)C(=O)C12 (configuration not stated)	0	15*	.	0	3	1	-52	-47
CN(Cc1ccccc1)S(=O)(=O)c1cccc(C(=O)O)c1	9	0	i	2	3	-2	.	.
CCOC(=O)C1=C(CSc2nc(-c3ccccc3)ccc2C#N)OC(N)=C(C#N)C1c1cccnc1 (configuration not stated)	0	382*	i	-2	4	-1	384*	347*
O=C(Cn1nc(-c2ccco2)ccc1=O)Nc1cc(C(F)(F)F)ccc1Cl	0	2	.	-3	0	0	.	.
CCOCCCNC(=O)CNC(=S)N(Cc1ccc(C)cc1)Cc1ccco1	5	0	i	1	-4	4	.	.
COc1ccccc1NC(=O)COC(=O)c1c[nH]c(=O)[nH]c1=O	-2	0	i	-1	2	-1	.	.
CC(=O)Nc1cccc(Nc2nc(-c3ccccc3)nc3ccccc23)c1	3	19*	i	1	-1	3	4	7.8*
COc1cc2c(cc1OC)C(=O)CC(C)S2 (configuration not stated)	-1	14*	.	3	-6	-1	32*	26*
CCN(CC)C(=O)[C@H]1C[C@H](CC(=O)NCCCOC)C(=O)N2CCc3c([nH]c4cc(-c5ccco5)ccc34)[C@]12C	-2	164*	.	-5	-3	-3	166*	206*
